# Read-outs that look alike come from different tables or passages of the source.
# Columns and labels:
# Set-up in all cases: species or system human, MV4-11 + K-562 + COLO205 + SK-N-BE2 + OVCAR-8
# ABL1 = settings: read-out: apparent Kd, n = 1
# BCR = settings: read-out: apparent Kd, n = 1
# EPHA2 = settings: read-out: apparent Kd, n = 1
# HCK = settings: read-out: apparent Kd, n = 1
# PHKG2 = settings: read-out: apparent Kd, n = 1
# PRKAA2 = settings: read-out: apparent Kd, n = 1
# PRKX = settings: read-out: apparent Kd, n = 1
# PTK6 = settings: read-out: apparent Kd, n = 1
# SRC = settings: read-out: apparent Kd, n = 1
# YES1 = settings: read-out: apparent Kd, n = 1
# CSNK1E = settings: read-out: apparent Kd, n = 1
# ADCK1 = settings: read-out: apparent Kd; compound concentrations: 100 nM and 1000 nM (sheet 'Samples'), CATDS: 5.0791005267813499E-3; n = 1
# CDK17 = settings: read-out: apparent Kd, compound concentrations: 100 nM and 1000 nM (sheet 'Samples'), n = 1
# CSNK1A1 = settings: read-out: apparent Kd, compound concentrations: 100 nM and 1000 nM (sheet 'Samples'), n = 1
# MAPK8 = settings: read-out: apparent Kd, compound concentrations: 100 nM and 1000 nM (sheet 'Samples'), n = 1
# RIOK2 = settings: read-out: apparent Kd, compound concentrations: 100 nM and 1000 nM (sheet 'Samples'), n = 1
# ROCK2 = settings: read-out: apparent Kd; compound concentrations: 100 nM and 1000 nM (sheet 'Samples'), CATDS: 4.7820751865343299E-3; n = 1
# STK16 = settings: read-out: apparent Kd, compound concentrations: 100 nM and 1000 nM (sheet 'Samples'), n = 1
# STK3 = settings: read-out: apparent Kd; compound concentrations: 100 nM and 1000 nM (sheet 'Samples'), CATDS: 4.2986396089691199E-3; n = 1
# TNIK = settings: read-out: apparent Kd, compound concentrations: 100 nM and 1000 nM (sheet 'Samples'), n = 1
# [1] = compound concentrations:100 nM and 1000 nM (sheet 'Samples')
structure (smiles),measurement,setting,value
CN1C[C@@H]2Cn3c(c(C4=C(c5cn(C)c6ccccc56)C(=O)NC4=O)c4ccccc43)C[C@H]2C1.Cl [RO0320234-001],potency estimated from few doses,ABL1; [1],93.7 nM
same,potency estimated from few doses,BCR; [1],57.1 nM
same,potency estimated from few doses,EPHA2; [1],59.7 nM
same,potency estimated from few doses,HCK; [1],317 nM
same,potency estimated from few doses,PHKG2; [1],2180 nM
same,potency estimated from few doses,PRKAA2; [1],448 nM
same,potency estimated from few doses,PRKX; [1],925 nM
same,potency estimated from few doses,PTK6; [1],970 nM
same,potency estimated from few doses,SRC; [1],120 nM
same,potency estimated from few doses,YES1; [1],97.8 nM
CCn1c(-c2nonc2N)nc2c(C#CC(C)(C)O)nc(CN3CCCC3)cc21 [GSK1000163A],potency estimated from few doses,"PRKX; compound concentrations: 100 nM and 1000 nM (sheet 'Samples'), CATDS: 0.25481287922850399",759 nM
O=C1NC(=O)C(N2CCc3ccccc32)=C1c1ccccc1Cl [SB-373598],potency estimated from few doses,ABL1; [1],172 nM
same,potency estimated from few doses,BCR; [1],243 nM
same,potency estimated from few doses,EPHA2; [1],87.4 nM
same,potency estimated from few doses,HCK; [1],312 nM
same,potency estimated from few doses,PHKG2; [1],872 nM
same,potency estimated from few doses,PRKAA2; [1],694 nM
same,potency estimated from few doses,PRKX; [1],367 nM
same,potency estimated from few doses,PTK6; [1],606 nM
same,potency estimated from few doses,SRC; [1],134 nM
same,potency estimated from few doses,YES1; [1],128 nM
Cl.NCc1ccc(-c2nc(-c3ccc(Cl)c(O)c3)c(-c3ccncc3)[nH]2)cc1 [SB-476429-A],potency estimated from few doses,CSNK1E; [1],1380 nM
Cn1ncc2c(N)ncnc21 [SKF-18267],potency estimated from few doses,"ABL1; compound concentrations: 100 nM and 1000 nM (sheet 'Samples'), CATDS: 4.5890401321851898E-3",972 nM
same,potency estimated from few doses,ADCK1,789 nM
same,potency estimated from few doses,"BCR; compound concentrations: 100 nM and 1000 nM (sheet 'Samples'), CATDS: 5.2917709527679404E-3",729 nM
same,potency estimated from few doses,CDK17; CATDS: 5.1710144175889199E-3,762 nM
same,potency estimated from few doses,CSNK1A1; CATDS: 5.1324512690416697E-3,773 nM
same,potency estimated from few doses,"CSNK1E; compound concentrations: 100 nM and 1000 nM (sheet 'Samples'), CATDS: 4.2831601683339304E-3",1130 nM
same,potency estimated from few doses,"EPHA2; compound concentrations: 100 nM and 1000 nM (sheet 'Samples'), CATDS: 6.1597951567788304E-3",555 nM
same,potency estimated from few doses,"HCK; compound concentrations: 100 nM and 1000 nM (sheet 'Samples'), CATDS: 4.5358126876330496E-3",997 nM
same,potency estimated from few doses,MAPK8; CATDS: 3.9571355950897801E-3,1370 nM
same,potency estimated from few doses,"PHKG2; compound concentrations: 100 nM and 1000 nM (sheet 'Samples'), CATDS: 4.3394023432843602E-3",1100 nM
same,potency estimated from few doses,"PTK6; compound concentrations: 100 nM and 1000 nM (sheet 'Samples'), CATDS: 4.9971490936353098E-3",815 nM
same,potency estimated from few doses,RIOK2; CATDS: 5.3875103826164002E-3,705 nM
same,potency estimated from few doses,ROCK2,891 nM
same,potency estimated from few doses,"SRC; compound concentrations: 100 nM and 1000 nM (sheet 'Samples'), CATDS: 7.2051481672215003E-3",429 nM
same,potency estimated from few doses,STK16; CATDS: 4.0331507933998702E-3,1310 nM
same,potency estimated from few doses,STK3,1120 nM
same,potency estimated from few doses,"YES1; compound concentrations: 100 nM and 1000 nM (sheet 'Samples'), CATDS: 6.9300225951379104E-3",456 nM
COc1ccc(Nc2ncc(C#N)c(Nc3ccccc3C(N)=O)n2)cc1N1CCN(C)CC1.Cl [GSK1558669A],potency estimated from few doses,"ABL1; compound concentrations: 100 nM and 1000 nM (sheet 'Samples'), CATDS: 1.2086196789939699E-2",112 nM
same,potency estimated from few doses,"BCR; compound concentrations: 100 nM and 1000 nM (sheet 'Samples'), CATDS: 1.27803345453226E-2",96.9 nM
same,potency estimated from few doses,CDK17; CATDS: 6.8555901877920197E-3,789 nM
same,potency estimated from few doses,"HCK; compound concentrations: 100 nM and 1000 nM (sheet 'Samples'), CATDS: 7.9271656911812094E-3",417 nM
same,potency estimated from few doses,"PRKAA2; compound concentrations: 100 nM and 1000 nM (sheet 'Samples'), CATDS: 3.3781833346765697E-2",15.3 nM
same,potency estimated from few doses,"PTK6; compound concentrations: 100 nM and 1000 nM (sheet 'Samples'), CATDS: 1.8195014804837699E-2",44.6 nM
same,potency estimated from few doses,RIOK2; CATDS: 6.5501119131463198E-3,1000 nM
same,potency estimated from few doses,STK16; CATDS: 6.09253969178725E-3,1570 nM
same,potency estimated from few doses,TNIK; CATDS: 6.3415403729181101E-3,1210 nM
same,potency estimated from few doses,"YES1; compound concentrations: 100 nM and 1000 nM (sheet 'Samples'), CATDS: 8.5191429755921595E-3",318 nM
CCOC(=O)N1CCC(n2cnc(-c3ccc(F)cc3)c2-c2ccnc(N)n2)CC1 [SB-219952],potency estimated from few doses,"ABL1; compound concentrations: 100 nM and 1000 nM (sheet 'Samples'), CATDS: 8.9388068544210691E-3",1180 nM
same,potency estimated from few doses,CSNK1A1; CATDS: 5.7270515376472299E-2,44.2 nM
same,potency estimated from few doses,"CSNK1E; compound concentrations: 100 nM and 1000 nM (sheet 'Samples'), CATDS: 8.1899018563860101E-2",27.3 nM
same,potency estimated from few doses,"EPHA2; compound concentrations: 100 nM and 1000 nM (sheet 'Samples'), CATDS: 1.0740036537242301E-2",726 nM
same,potency estimated from few doses,"HCK; compound concentrations: 100 nM and 1000 nM (sheet 'Samples'), CATDS: 1.02495423413253E-2",814 nM
same,potency estimated from few doses,MAPK8; CATDS: 8.8818893864712808E-3,1210 nM
same,potency estimated from few doses,"PHKG2; compound concentrations: 100 nM and 1000 nM (sheet 'Samples'), CATDS: 9.7897546431884499E-3",916 nM
same,potency estimated from few doses,"PRKAA2; compound concentrations: 100 nM and 1000 nM (sheet 'Samples'), CATDS: 1.0917376994103299E-2",698 nM
same,potency estimated from few doses,"PTK6; compound concentrations: 100 nM and 1000 nM (sheet 'Samples'), CATDS: 1.0027639490301001E-2",861 nM
same,potency estimated from few doses,"SRC; compound concentrations: 100 nM and 1000 nM (sheet 'Samples'), CATDS: 1.0314047860945599E-2",802 nM
same,potency estimated from few doses,"YES1; compound concentrations: 100 nM and 1000 nM (sheet 'Samples'), CATDS: 1.05685479515238E-2",755 nM
Cc1ccc(Nc2ccnc(Nc3ccc4c(c3)CS(=O)(=O)C4)n2)cc1O.Cl [GW579362A],potency estimated from few doses,"ABL1; compound concentrations: 100 nM and 1000 nM (sheet 'Samples'), CATDS: 2.9223994432995299E-2",1330 nM
same,potency estimated from few doses,"BCR; compound concentrations: 100 nM and 1000 nM (sheet 'Samples'), CATDS: 4.5785194143174703E-2",428 nM
same,potency estimated from few doses,"PTK6; compound concentrations: 100 nM and 1000 nM (sheet 'Samples'), CATDS: 3.01604654859133E-2",1200 nM
same,potency estimated from few doses,STK16; CATDS: 2.76147737346315E-2,1620 nM
COc1cccc2c(-c3ccncc3)c(-c3ccc(F)cc3)nn12 [GW468513X],potency estimated from few doses,CSNK1A1; CATDS: 4.67055815056669E-2,666 nM
same,potency estimated from few doses,"CSNK1E; compound concentrations: 100 nM and 1000 nM (sheet 'Samples'), CATDS: 8.4108879944504403E-2",140 nM
same,potency estimated from few doses,MAPK8; CATDS: 3.7375924419407701E-2,1750 nM
Cl.ON=C1CCc2cc(-c3nc(C4CCNCC4)[nH]c3-c3ccncc3)ccc21 [SB-614067-R],potency estimated from few doses,CSNK1E; [1],1190 nM
CCn1c(-c2nonc2N)nc2c(C#CC(C)(C)O)nc(OCCN)cc21.CCn1c(-c2nonc2N)nc2c(C#CC(C)(C)O)nc(OCCN)cc21.Cl.Cl [GSK902056A],potency estimated from few doses,PRKX; [1],176 nM
Cc1ccc2c(-c3ccncc3)c(-c3ccc(F)cc3)nn2c1.Cl [GW461484A],potency estimated from few doses,ABL1; [1],1220 nM
same,potency estimated from few doses,BCR; [1],545 nM
same,potency estimated from few doses,CSNK1E; [1],673 nM
same,potency estimated from few doses,EPHA2; [1],754 nM
same,potency estimated from few doses,HCK; [1],755 nM
same,potency estimated from few doses,PHKG2; [1],1600 nM
same,potency estimated from few doses,PRKAA2; [1],1840 nM
same,potency estimated from few doses,PTK6; [1],871 nM
same,potency estimated from few doses,SRC; [1],593 nM
same,potency estimated from few doses,YES1; [1],556 nM
CCn1c(-c2nonc2N)nc2c(-c3ccccc3)ncc(OCCCN)c21.CCn1c(-c2nonc2N)nc2c(-c3ccccc3)ncc(OCCCN)c21.O=C(O)C(F)(F)F.O=C(O)C(F)(F)F [GSK260205A],potency estimated from few doses,"CSNK1E; compound concentrations: 100 nM and 1000 nM (sheet 'Samples'), CATDS: 3.6163147578600598E-2",706 nM
same,potency estimated from few doses,TNIK; CATDS: 3.2855545776320001E-2,950 nM
Fc1ccc(-c2c(-c3ccncc3)[nH]c3cccnc23)cc1 [RO1153853-000],potency estimated from few doses,"CSNK1E; compound concentrations: 100 nM and 1000 nM (sheet 'Samples'), CATDS: 9.9990073063758705E-2",274 nM

# — paper PMC11062922 (Nature Chemical Biology, 2023)
